# IL-1B inflam inh: inflammasome signaling inhibition, IL-1 beta readout; 4.7% of 360,000 active; activity change, % at 57.5 µM; AID 743279; THP-1 LPS/ATP IL-1B secretion, AlphaLISA, 16 h; hits give low values; in the data active means activity change below about -50%; inconclusive means mostly about -30% to -49%
#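 THP-1 cells pretreated 1 hr with compounds (up to 57.5 uM final), then stimulated with LPS (250 ng/mL final) plus ATP (1.25 mM final); secreted IL-1B measured by AlphaLISA after 16 hr, decreased signal indicating inhibition.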
# ELG1 repair inh: inhibitors of ELG1-dependent DNA repair in HEK293T cells. HEK293T ELG1-luciferase reporter, luminescence, 16 h; DNA damage induced by 5-fluorouridine. Potency, µM (highest dose often 46.1 µM), for the others: at the top dose activity change, negative = inhibition, actives largely listed as inhibitors. 2.3% of 330,000 active; further: potency means the concentration at half of the fitted maximal effect; nearly all actives have a fitted effect of over 55% in size
#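 In this reporter screen, reduction of luminescence relative to DMSO vehicle indicated activity. Compounds and 5-fluorouridine were added together to 2,000 cells per well, incubated for 16 hr at 37 °C, then developed with ONE-Glo.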
# Giardia killer: Giardia lamblia killing; Giardia lamblia trophozoite viability; activity change, % at 7.66 µM, hits read low; 0.15% of 340,000 active; AID 540267; in the data active means activity change below about -80%; inconclusive means between about -30% and that limit;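 further: parasites exposed to compound for two days anaerobically before the ATP read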
#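 ATP-content bioluminescence gauges trophozoite survival. Cells (100/well) receive compound and incubate anaerobically for 48 hrs at 37 deg C; detection reagent follows for 15-30 min at room temperature.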
# DT40 TDP1 no CPT: qHTS for Inhibitors of human tyrosyl-DNA phosphodiesterase 1 (TDP1): qHTS in cells in absence of CPT; 15% of 420,000 active; DT40 Tdp1-/- hTDP1 cells, no CPT, ATP luminescence, 48 h; AID 686978, 2013; Potency, µM (top dose mostly 46.2 µM), for the others: at the top dose activity change, negative = growth inhibition, most hits filed as inhibitors; further: potency means the concentration at half of the fitted maximal effect; nearly all actives have a fitted effect of over 55% in size
#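 Seeded 400 DT40-hTDP1 cells/well (vehicle DMSO, no 20 nM CPT); pinned compounds; ≥48 hr at 37 °C; CellTiter-Glo luminescence as viability measure.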
# TDP1 inh: inhibitors of human tyrosyl-DNA phosphodiesterase TDP1; 0.28% of 350,000 active; recombinant TDP1, AlphaScreen DNA substrate cleavage; AID 485290; Q9NUW8; Potency, µM (doses to about 130 µM), without a hit: top-dose activity change, negative = inhibition, hits mostly inhibitors; further: potency means the concentration at half of the fitted maximal effect; nearly all actives have a fitted effect of over 40% in size
# Target sequence (Q9NUW8 whole entry, looked up): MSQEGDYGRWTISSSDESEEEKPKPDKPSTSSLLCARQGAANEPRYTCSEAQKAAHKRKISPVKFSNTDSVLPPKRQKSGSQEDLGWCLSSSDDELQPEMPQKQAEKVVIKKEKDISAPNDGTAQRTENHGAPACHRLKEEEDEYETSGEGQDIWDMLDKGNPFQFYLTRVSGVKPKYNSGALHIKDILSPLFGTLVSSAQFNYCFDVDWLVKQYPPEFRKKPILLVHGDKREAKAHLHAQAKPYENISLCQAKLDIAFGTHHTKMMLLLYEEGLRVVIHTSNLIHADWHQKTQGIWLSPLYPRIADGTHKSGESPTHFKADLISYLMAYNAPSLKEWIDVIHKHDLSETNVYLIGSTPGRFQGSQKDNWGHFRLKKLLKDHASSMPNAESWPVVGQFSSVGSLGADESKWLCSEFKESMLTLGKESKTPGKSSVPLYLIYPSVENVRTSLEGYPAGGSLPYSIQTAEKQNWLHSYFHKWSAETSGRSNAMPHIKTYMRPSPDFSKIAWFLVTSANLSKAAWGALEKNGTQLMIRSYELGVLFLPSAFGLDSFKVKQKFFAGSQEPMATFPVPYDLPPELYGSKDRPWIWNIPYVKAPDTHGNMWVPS
#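 Recombinant human Tdp1 (E. coli-expressed, 1 nM final) preincubated with compounds 15 min at room temperature, then 5'-biotin/3'-phosphotyrosine-FITC DNA substrate (15 nM final) added for 5 min. AlphaScreen beads (10 ug/ml final) added 10 min; cleavage lowers signal.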
# DT40 TDP1 CPT: growth inhibition of DT40 Tdp1-/-;hTDP1 cells with camptothecin (screen for TDP1 inhibitors); 12% of 420,000 active; chicken DT40 Tdp1-/-;hTDP1 cells + 20 nM CPT, ATP luminescence, 48 h; Potency, µM (doses to about 46.2 µM), for inactives: at the highest dose activity change, negative = growth inhibition, usual class: inhibitors; further: potency means the concentration at half of the fitted maximal effect; nearly all actives have a fitted effect of over 55% in size
#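 Chicken DT40 Tdp1-/- cells complemented with human TDP1, 400 cells/well, exposed to compounds plus 20 nM camptothecin for at least 48 h at 37 C; viability read as ATP content by CellTiter-Glo luminescence.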
# Numbers without * were called inactive; ? = inconclusive; . = not tested or not shown; [ ] = remark or other dose. A selection: hits, their analogues and other compounds. The true share with any hit is near 19%. Unless noted, the call rests on the fitted dose curve; in most records, active means well fitted curve in the direction sought with a large enough effect; inconclusive means small, poorly fitted or top-dose-only effect, or another doubt; inactive means no such curve, though single readings can be large; an effect the other way counts as inactive or inconclusive. On the % scale 0 is the no-effect control and ±100 the full control effect.
SMILES,IL-1B inflam inh,ELG1 repair inh,Giardia killer,DT40 TDP1 no CPT,TDP1 inh,DT40 TDP1 CPT
CCCCc1c(O)nc(SCC(=O)N2CCOCC2)n(-c2ccccc2OC)c1=O,-8,0%,-1,-10%,12%,-4%
CCOc1ccc(S(=O)(=O)N2CCCC(C(=O)NC3CC3)C2)cc1Cl (centres undefined),-15,-2%,-5,?,2%,?
C/C(CC(=O)Nc1ccc(OCc2ccccc2)cc1)=N\NC(=O)C(=O)Nc1ccc(C)c(Cl)c1,6,?,-16,18µM*,11%,?
O=C(Nc1ccccc1N1CCCCC1)C1=COCCO1,34,-12%,-19,12µM*,-4%,?
CS(=O)(=O)N1CCN(c2ccccc2NC(=O)c2ccc([N+](=O)[O-])o2)CC1,?,23µM*,-98*,8.2µM*,2%,3.7µM*
O=C(NCCc1ccc(Cl)cc1)c1ccc(CS(=O)(=O)c2ccc(Cl)cc2)o1,.,.,.,?,0%,16µM*
COc1ccc(C(=O)NC2CCCc3c2cnn3-c2cc(F)cc(F)c2)c(OC)c1OC (centres undefined),-7,?,-9,15µM*,2%,16µM*
C=CCn1c(O)c(N=Nc2ccccc2)c2ccccc21,9,0%,-7,?,.,?
CCN(CC)S(=O)(=O)c1cccc(C(=O)OCC(=O)C23CC4CC(CC(C4)C2)C3)c1,-6,?,-15,23µM*,7%,?
Cc1ccccc1CNC(=O)C(=O)NCCC1CCCCN1S(=O)(=O)c1ccccc1 (centres undefined),-4,-27%,-22,18µM*,-2%,16µM*
CCCCCCCCN1C(=O)[C@H](CC(=O)NCc2cccc3ccccc23)C[C@@]2(C(=O)OC)CC(C)(C)CC=C12,0,.,.,12µM*,.,-67%
Cc1cccc(N2CCN(C(=O)c3ccc(Cl)c(NC4=NC5CS(=O)(=O)CC5S4)c3)CC2C)c1 (centres undefined),7,-20%,-8,?,4%,?
O=C(CNc1ccccc1)c1ccc([N+](=O)[O-])cc1,3,?,-5,16µM*,8%,15µM*
CC(OC(=O)c1ccccc1)C(=O)NCCC1=CCCCC1 (centres undefined),22,5%,13,-19%,2%,-4%
O=C(O)C1NCCN(C(=O)c2ccc3c(ccc4ccccc43)c2)C1C(=O)O (centres undefined),.,.,.,.,3%,.
COc1cc(C(=O)COC(=O)c2ccc3c(c2)OCCO3)cc(OC)c1OC,-12,.,.,?,.,15µM*
CCc1nc2ccc(C(=O)Nc3ccc(OC)c(OC)c3)cn2c1N(CC)Cc1cccc(Br)c1,-57*,.,.,23µM*,.,23µM*
COc1cccc(NC(=O)C2CCC(CNS(=O)(=O)c3csc(C(N)=O)c3)CC2)c1 (centres undefined),.,.,.,-13%,3%,?
CCOC(=O)c1c(NC(=O)COC(=O)CCOc2ccc(C)cc2)sc(C(=O)N(C)C)c1C,8,-8%,-2,1%,.,2%
O=C(NCCc1ccccc1Cl)c1ccc2nc3ccccc3c(=O)n2c1,-19,?,17,?,.,15µM*
CCc1ccccc1NC(=O)CN(c1cccc(C)c1C)S(C)(=O)=O,.,.,.,-2%,.,1%
COc1cc(C(=O)/C=C/c2cccnc2)ccc1O,-99*,?,-14,18µM*,.,?
Cc1ccc(C(=O)N2CCCc3ccccc32)c(F)c1F,17,2%,17,?,.,-25%
COc1ccc(C(C)(O)c2nc(-c3ccc4c(c3)OCO4)cs2)cc1 (centres undefined),42,.,.,?,.,?
O=c1c2ccccc2nc(SCc2ccc(F)cc2Cl)n1CCCN1CCOCC1,-22,1%,-1,16µM*,.,?
SMILES,IL-1B inflam inh,ELG1 repair inh,Giardia killer,DT40 TDP1 no CPT,TDP1 inh,DT40 TDP1 CPT
O=C(Cn1cc(S(=O)(=O)N2CCCC2)c(S(=O)(=O)N2CCCC2)c1)Nc1cccc(F)c1,.,.,.,0%,3%,-2%
COc1ccc(-c2noc(-c3ccc(N4CCN(c5ccccc5)CC4)c([N+](=O)[O-])c3)n2)cc1,.,.,.,-11%,9%,?
O=C(C[C@H]1C=C[C@@H](NS(=O)(=O)c2ccccc2)[C@@H](CO)O1)NCc1ccc(Cl)c(Cl)c1,-10,.,.,18µM*,.,?
CCCS(=O)(=O)NC(=O)C1(C)CCCN(C(=O)c2ccc(SC(F)(F)F)cc2)C1 (centres undefined),55,.,.,2%,.,3%
Cc1cc(C(=O)O)ccc1-c1ccc(/C=C2\NC(=O)N(Cc3ccc(F)cc3)C2=O)o1,-6,-13%,-10,?,4µM*,-29%
Cc1ccc(S(=O)(=O)Nc2ccccc2)cc1C(=O)N1CCCC1,0,-10%,10,-1%,-3%,-4%
CCc1ccc(OC2(C)CCN(Cc3ccc(SC)cc3)C2)cc1 (centres undefined),-7,.,.,?,.,?
Cc1nnc(SCC(=O)Nc2ccc(Br)cc2)[nH]c1=O,.,.,.,-14%,1%,-19%
O=C(OCC(=O)N1CCc2ccccc2C1)c1cc(=O)[nH]c2ccccc12,28,2%,1,-12%,.,-5%

# Compound activity deposited in PubChem by National Center for Advancing Translational Sciences (NCATS).
